Screening results from PubChem.
FMDV inh = High Throughput Screening for Foot and Mouth Disease Virus Antivirals | AID 1159524, 2015 | Potency, µM (highest dose often 57.9 µM), most hits filed as inhibitors | 410,000 compounds, 1.2% hits | FMDV antiviral cell-based qHTS; calls by dose curve; tested in HEK293T cells; further: read-out not given here; nearly all actives have a fitted effect of over 45% in size
Marburg entry inh = qHTS for inhibitors of binding or entry into cells for Marburg Virus | Marburg virus pseudotyped entry inhibition, cell reporter | Potency, µM (titrated, usually from 37.8 µM), usual class: inhibitors | 300,000 compounds, 1.8% hits | AID 540276, 2011; calls by dose curve; tested in HEK293 cells
Cycloheximide cs = Cycloheximide Counterscreen for Small Molecule Inhibitors of Shiga Toxin; AID 2314, 2010; max response, %; cell reporter, cycloheximide protein synthesis inhibition counterscreen; 300,000 compounds, 12% hits; in the data active means max response mostly above about 13%, no sharp cut-off; inactive means mostly below about 14%; further: read at 38.3 µM for the half of the compounds with a filed dose
HCV inhibitor = qHTS Assay for Inhibitors of Hepatitis C Virus (HCV); Huh7.5.1 HCVcc-Cre infection, luciferase reporter, 44 h; Potency, µM (series often up to 41.8 µM), usual class: inhibitors; 340,000 compounds, 3.4% hits; AID 651820, 2012; active means well fitted inhibition curve with a large enough effect; inconclusive means small, poorly fitted or top-dose-only effect, or another doubt; inactive means no such curve, though single readings can be large or run the other way
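Infectious HCVcc-Cre (~0.5 moi) was added to cells just after compound, with cells seeded 4 h earlier at 1,000 per well. Luciferase activity after 44 h culture reported infection; substrate was incubated 15 min at room temperature before reading.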
Lassa entry inh = qHTS for Inhibitors of binding or entry into cells for Lassa Virus | Lassa virus pseudotype entry inhibition, cell reporter | Potency, µM (titrated, usually from 37.9 µM), most hits filed as inhibitors | 300,000 compounds, 1.2% hits; calls by dose curve; tested in HEK293 cells; further: nearly all actives have a fitted effect of over 50% in size
Shiga inhibitor = A qHTS for Small Molecule Inhibitors of Shiga Toxin. Vero cells, Shiga toxin protein synthesis inhibition reporter. inhibition, % at 38.7 µM. 290,000 compounds, 9.2% hits. AID 2315, 2010; in the data active means inhibition mostly above about 28%, no sharp cut-off; inactive means mostly below about 43%
Hits are given with their value; ! = not confirmed by another sample; [ ] = dose if it differs, or a comment. Shown are actives, neighbours in structure and some others; about 13% of the full set was active somewhere.

Screening CN(C(=O)CCc1nnc(-c2ccc(-c3ccccc3)cc2)o1)C1CCOCC1 returned FMDV inh inconclusive, Marburg entry inh inactive, Cycloheximide cs inactive, HCV inhibitor inactive, Lassa entry inh inconclusive and Shiga inhibitor 30.1.
For CN(C)c1ccc(NC(=O)CSc2nnc(C3CCCCC3)n2N)cc1 the results were FMDV inh inactive, Marburg entry inh inactive, Cycloheximide cs 23.9, HCV inhibitor inactive, Lassa entry inh inactive and Shiga inhibitor 30.8.
For CC(=O)n1c2ccccc2c2nc(NC(C)C)sc21 the results were FMDV inh inactive, Marburg entry inh inactive, Cycloheximide cs 16, HCV inhibitor inactive, Lassa entry inh inactive and Shiga inhibitor inactive.
For CC(=O)Nc1ccc(N2CCN(Cc3ccccc3)CC2)cc1 the results were FMDV inh inactive, Cycloheximide cs inactive, HCV inhibitor inactive and Shiga inhibitor inactive.
Screening COc1ccccc1C(O)c1ncc(-c2ccccc2C)[nH]1 (configuration not stated) returned FMDV inh inactive.
`CCN(CC)S(=O)(=O)c1cccc(NC(=O)/C=C/c2ccc([N+](=O)[O-])cc2)c1` gave FMDV inh inactive, Marburg entry inh inactive, Cycloheximide cs inactive, HCV inhibitor inconclusive, Lassa entry inh inactive and Shiga inhibitor inactive.
`COc1ccc(C(=O)Nc2cc(C)on2)c(OC)c1` gave FMDV inh inactive, Cycloheximide cs 38.4, HCV inhibitor inactive and Shiga inhibitor 40.7.
Screening CC(C)=CC(=O)O[C@@H]1Cc2cc3ccc(=O)oc3cc2OC1(C)C returned FMDV inh inactive and HCV inhibitor 3.2µM.
C[C@@H]1C=C[C@](Cc2ccccc2)(C(=O)NCC2CC2)N1C(=O)c1ccccc1 was read as FMDV inh inactive, Marburg entry inh inactive, Cycloheximide cs 70, HCV inhibitor inactive[8.37 µM], Lassa entry inh inconclusive and Shiga inhibitor 173.
CCc1cccc(C)c1NC(=O)CO/N=C(\C)c1cc2ccccc2o1 was read as FMDV inh inconclusive, Marburg entry inh inconclusive, Cycloheximide cs inactive, HCV inhibitor inconclusive, Lassa entry inh inconclusive and Shiga inhibitor inactive.
`O=C(COc1cccc2c1CCN(Cc1ccc(Br)cc1)C2=O)N1CCOCC1` gave FMDV inh inconclusive, Marburg entry inh inconclusive, Cycloheximide cs inactive, HCV inhibitor 11µM, Lassa entry inh inconclusive and Shiga inhibitor inactive.
Screening O=C1CN(c2ccccc2)C(=S)N1C(=O)c1ccc(Br)cc1 returned FMDV inh inactive, Marburg entry inh inconclusive, Cycloheximide cs 43, HCV inhibitor inactive, Lassa entry inh inconclusive and Shiga inhibitor 96.
Screening Cc1ccc(-c2c[n+](CC(=O)Nc3nc(-c4ccccc4)cs3)c3n2CCC3)cc1 returned FMDV inh inactive, Marburg entry inh inactive, Cycloheximide cs inactive, HCV inhibitor 6.3µM, Lassa entry inh inactive and Shiga inhibitor inactive.
For CCCc1nc2c(s1)CCc1onc(-c3cccc([N+](=O)[O-])c3)c1-2 the results were FMDV inh inactive and HCV inhibitor inactive.
Screening O=c1[nH]ncc(N/N=C\c2cccnc2)c1Cl returned FMDV inh inactive, Cycloheximide cs inactive, HCV inhibitor inactive and Shiga inhibitor inactive.
Screening O=C(/C=C\Nc1ccc(S(=O)(=O)Nc2ncccn2)cc1)c1ccccc1 returned FMDV inh inactive, Marburg entry inh inconclusive, Cycloheximide cs 51, HCV inhibitor inactive, Lassa entry inh inactive and Shiga inhibitor 142.
`CCOC(=O)CCc1c(C)c2ccc(OCC(=O)OC(C)C)cc2oc1=O` gave FMDV inh inactive, Marburg entry inh inactive, Cycloheximide cs 33.8, HCV inhibitor inactive, Lassa entry inh inactive and Shiga inhibitor active.
`Cc1ccnc(NC(=O)Nc2ccc3c(c2)OCO3)c1` gave FMDV inh inactive, Marburg entry inh inconclusive, Cycloheximide cs 26.7, HCV inhibitor inactive, Lassa entry inh inconclusive and Shiga inhibitor 74.3.
Screening N#CC(C#N)=C(Nc1ccc(F)cc1)SCc1cccc(F)c1 returned FMDV inh inconclusive, Marburg entry inh 7.08µM, Cycloheximide cs inactive, HCV inhibitor 10µM, Lassa entry inh 12.6µM and Shiga inhibitor inactive.
For O=C(NCc1ccncc1)c1nc(-c2cccs2)no1 the results were FMDV inh inactive, Marburg entry inh inconclusive, Cycloheximide cs inactive, HCV inhibitor inactive, Lassa entry inh inactive and Shiga inhibitor inactive.
`O=C(CSc1n[nH]c(=O)n1Cc1ccco1)N1CCOCC1` gave FMDV inh inactive, Marburg entry inh inactive, Cycloheximide cs 16, HCV inhibitor inactive, Lassa entry inh inactive and Shiga inhibitor inactive.
Screening O=C(CCCOc1ccccc1)Nc1ncccn1 returned FMDV inh inactive, Marburg entry inh inconclusive, Cycloheximide cs 32, HCV inhibitor inactive, Lassa entry inh inactive and Shiga inhibitor 38.
Screening C/C(=N\NC(=O)c1nc2ccccn2c1C)c1ccc2c(c1)OCO2 returned FMDV inh inactive, Marburg entry inh inconclusive, Cycloheximide cs 19, HCV inhibitor inactive, Lassa entry inh inactive and Shiga inhibitor inactive.
Screening NC(=O)NC(=O)COC(=O)CCCc1c[nH]c2ccccc12 returned FMDV inh inactive, Marburg entry inh inactive, Cycloheximide cs inactive, HCV inhibitor inactive, Lassa entry inh inactive and Shiga inhibitor inactive.
`COC(=O)C[C@@H]1C[C@H]2c3cc(N(C)C)ccc3O[C@H]2[C@H](CO)O1` gave FMDV inh inactive.
O=C(Cn1c(=O)oc2cc(S(=O)(=O)NCc3ccccc3)ccc21)N1CCCC1 was read as FMDV inh inactive, Marburg entry inh inactive, Cycloheximide cs inactive, HCV inhibitor inactive, Lassa entry inh inactive and Shiga inhibitor inactive.
Screening Cc1ccc2c(c1)CC(C)N2S(=O)(=O)c1nnc(NC(=O)C(C)C)s1 (configuration not stated) returned FMDV inh inactive and Lassa entry inh inactive.
CCCNC(=O)c1nnsc1S(=O)c1ccc(Cl)cc1 (configuration not stated) was read as FMDV inh 35.5µM, Marburg entry inh inconclusive, Cycloheximide cs 36.0, HCV inhibitor inconclusive, Lassa entry inh inconclusive and Shiga inhibitor inactive.
Screening O=C(Nc1nc2ccccc2[nH]1)c1cccc([N+](=O)[O-])c1 returned FMDV inh inactive, Marburg entry inh inconclusive, Cycloheximide cs 47, HCV inhibitor inactive, Lassa entry inh inactive and Shiga inhibitor 58.
Cc1cc(C)n2nc(C(=O)NCc3ccco3)cc2n1 was read as FMDV inh inactive, Marburg entry inh inactive, Cycloheximide cs inactive, HCV inhibitor inactive, Lassa entry inh inactive and Shiga inhibitor inactive.
`COc1cccc(OC)c1C1=Nn2c(nnc2-c2ccccc2C)SC1` gave Cycloheximide cs inactive and Shiga inhibitor inactive.
`O=C(N/N=C/c1ccccc1[N+](=O)[O-])c1ccc2c(c1)OCCO2` gave FMDV inh inconclusive, Marburg entry inh 2.5µM, Cycloheximide cs 33, HCV inhibitor inconclusive, Lassa entry inh 1.4µM and Shiga inhibitor 61.
